# ALDH1A1 block = inhibitors of human aldehyde dehydrogenase 1A1; AID 1030; P00352; Purified ALDH1A1, NADH fluorescence, propionaldehyde substrate; Potency, µM (highest dose often 75.3 µM), for inactives: top-dose activity, negative = inhibition, actives largely listed as inhibitors; hit rate 7.3% among 220,000;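 further: potency means the concentration at half of the fitted maximal effect; plate controls were no enzyme wells and a reference inhibitor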
# Target sequence (P00352 whole entry, looked up): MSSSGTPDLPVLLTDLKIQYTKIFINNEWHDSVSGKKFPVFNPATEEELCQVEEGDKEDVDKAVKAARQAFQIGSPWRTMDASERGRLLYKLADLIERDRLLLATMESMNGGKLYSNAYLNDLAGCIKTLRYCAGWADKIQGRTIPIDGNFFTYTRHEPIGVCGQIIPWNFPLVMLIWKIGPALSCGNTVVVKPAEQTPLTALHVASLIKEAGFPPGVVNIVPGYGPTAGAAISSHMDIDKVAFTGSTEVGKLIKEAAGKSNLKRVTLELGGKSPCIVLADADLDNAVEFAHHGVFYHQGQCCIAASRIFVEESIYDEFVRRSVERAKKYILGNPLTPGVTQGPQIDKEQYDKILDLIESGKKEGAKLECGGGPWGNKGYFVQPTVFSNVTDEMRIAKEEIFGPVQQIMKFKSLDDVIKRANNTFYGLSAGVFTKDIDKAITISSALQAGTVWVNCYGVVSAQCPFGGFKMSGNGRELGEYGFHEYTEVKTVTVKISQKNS
# HPGD block = inhibitors of human 15-hydroxyprostaglandin dehydrogenase (HPGD). hit rate 4.3% among 150,000. AID 894. purified HPGD, NADH fluorescence kinetic, PGE2 substrate. P15428. Potency, µM, inactives show at the highest dose activity change, negative = inhibition, hits mostly inhibitors; further: potency means the concentration at half of the fitted maximal effect
#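 20 nM HPGD preincubated 15 min at room temperature with compound in 50 mM Tris-HCl pH 8, 0.01% Tween 20. Started with 1 mM NAD+ and 30 uM prostaglandin E2; NADH fluorescence (360/450 nm) read 5 times over 30-s intervals, last minus first.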
# PNC assembly inh = inhibitors of perinucleolar compartment assembly; PC3M PTB-GFP, PNC prevalence imaging, 16 h; stronger effect = lower value; activity change (PNC), negative = inhibition, % at 10 µM; hit rate 3.1% among 140,000;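 active means readout at or below -70, meaning at least 70% loss of cells showing the perinucleolar compartment, a nuclear body marking cancer cells; inconclusive means readout between -30 and a set limit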;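 further: plate controls were DMSO wells for no effect and camptothecin positive control wells for full effect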
#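 PC3M cells stably expressing PTB-GFP, 750–1000 cells/well, treated 16 h at 37 °C with compound (23 nl of library stock), in duplicate. After paraformaldehyde fixation and Hoechst stain, imaged at 20x; PNC prevalence scored by image analysis.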
# JMJD2E inh = blocks human JMJD2E demethylase activity. hit rate 1.6% among 230,000. JMJD2E catalytic domain, FDH-coupled NADH fluorescence (FDH is formaldehyde dehydrogenase). B2RXH2. AID 2147. Potency, µM (highest dose often 57.1 µM), without a hit: at the top dose activity change, negative = inhibition, usual class: inhibitors;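 further: potency means the concentration at half of the fitted maximal effect; 0% = wells with enzyme and -100% = buffer wells without enzyme; nearly all actives have a fitted effect of over 50% in size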
# The depositor's hits bear a star; ? = inconclusive; . = no result shown; ! = not confirmed by another sample; [ ] = another dose, or the depositor's remark. A selection: hits, their analogues and other compounds. The true share with any hit is near 11%. Unless noted, the call rests on the fitted dose curve; in most records, active means well fitted inhibition curve with a large enough effect (not every such curve was filed as active); inconclusive means small, poorly fitted or top-dose-only effect, or another doubt; inactive means no such curve, though single readings can be large or run the other way. Unless noted, on the % scale 0 is the no-effect control and ±100 the full control effect.
SMILES,ALDH1A1 block,HPGD block,PNC assembly inh,JMJD2E inh
CC(C)c1cc(C(=O)Nc2cc(Cl)ccc2O)no1,2.7%,5.62µM*,-4.7,1.5%
CC1CCCC(C)N1C(=O)COC(=O)c1cc(Br)ccc1Cl (stereo not given),20µM*,.,.,-5.3%
COc1cccc(/C(O)=C2/C(=O)C(=O)N(CCN3CCOCC3)C2c2cccnc2)c1 (stereo not given),3.55µM*,-25.8%,-17.5,?
CC(C)NC(=O)c1ccc2c(c1)N(CC(=O)N1CCOCC1)C(=O)C(C)(C)O2,6.6%,1.2%,-4.8,-1.2%
C[C@@H]1c2cccc(O)c2C(O)=C2C(=O)[C@@]3(O)C(O)=C(C(N)=O)C(=O)[C@@H](N(C)C)[C@@H]3[C@@H](O)[C@@H]21,-1.9%[20.9 µM],-3.7%,.,-22.8%[25.5 µM]
O=C(CCc1ccc(S(=O)(=O)N2CCOCC2)cc1)OCc1nc2ccccc2s1,7.94µM*,-11.0%,-4.5,-4.1%
Cc1[nH]c2ccccc2c1/C=N/NC(=O)c1cc(-c2cccs2)[nH]n1,-3.4%,-22.5%,10.4,?
O=C(C1CCN(C2CC(=O)N(c3cccc(Cl)c3)C2=O)CC1)N1CCCCCC1 (stereo not given),20µM*,-10.3%,-24.5,3.0%
CCN(CC)C(=O)c1ccc(C(=O)c2ccccc2)cc1,?,1µM*,40.9,3.8%
CCCCCCn1cnc2c(c1=O)c1nc3ccccc3nc1n2/N=C/c1ccco1,25.1µM*,-23.2%,?,?
CN(CC(CC(=O)Nc1nncs1)c1ccccc1)S(=O)(=O)c1ccc(Br)cc1 (stereo not given),12.6µM*,-10.5%,?,-5.3%
Cc1ccc(-n2cc(CN3CCC(O)(c4ccccn4)CC3)c(-c3ccc(F)cc3)n2)cc1,-6.5%,.,.,?
O=C(N/N=C/c1ccncc1)c1cc([N+](=O)[O-])cc([N+](=O)[O-])c1O,?,28.2µM*,?,-24.8%
CCOC(=O)c1c(C)[nH]c(C(=O)C(C)Cl)c1C (stereo not given),22.4µM*,.,.,0.8%
COc1ccc(OC)c(N=c2oc3c(OC)cccc3cc2C(=O)NCc2ccco2)c1,1.4%,-3.6%,32.6,-2.0%
c1ccc(-c2cc3c(ccc4nonc43)nn2)cc1,?,-14.9%,-19.5,2.6%
N[C@@H](Cc1cc(I)c(Oc2ccc(O)cc2)c(I)c1)C(=O)O,0.9%,.,.,.
CC(=O)c1cc(C#N)c(SCc2ccccc2)nc1C,17.8µM*,-20.2%,?,-1.4%
CCC/C=C(\CCC)C(NS(=O)(=O)CC12CCC(CC1=O)C2(C)C)c1ccc(C(=O)OC)cc1 (stereo not given),10µM*,22.4µM*,.,-2.2%
CCOc1ccc(C(=O)NCc2ccco2)cc1,?,28.2µM*,10.4,3.5%
COc1ccc(-n2c(=O)c(CCc3ccccc3)nc3cnc(OC)nc32)cc1,0.9%,.,.,.
O=C(Nc1ccon1)c1sc2cc(F)ccc2c1Cl,4.7%,-18.4%,-100.0*,-0.6%
S=C1NCCc2ccccc2C1c1ccccc1 (stereo not given),-6.6%,39.8µM*,-0.4,-7.3%
Cn1c(=O)c2c(nc(N3CCN(c4ccccn4)CC3)n2Cc2ccccc2Cl)n(C)c1=O,1.12µM*,-12.3%,83.3,5.6%
O=C(O)c1ccc(COc2ccccc2[N+](=O)[O-])o1,-3.5%,-11.8%,?,-3.7%
SMILES,ALDH1A1 block,HPGD block,PNC assembly inh,JMJD2E inh
CCN(CC)CC(=O)Nc1ccc(C)cc1Br,12.6µM*,15.8µM*,12.3,-2.2%
CCCCCc1cccnc1,6.2%,.,.,8.7%
O=C(O)Cn1c(O)c(C=Nc2ccccc2)sc1=S,28.2µM*!,?,15.7,4.3%
CCn1c(SCC(=O)N2CCN(c3ccccc3)CC2)nc2c(c1=O)SC(C)C2 (stereo not given),2.24µM*,-28.5%,-25.4,7.1%
COc1ccc(C(=O)N2CCC3(CC2)CN(C(=O)Nc2cccc(C#N)c2)C3)cc1,-15.3%,-11.9%,.,.
O=C(CN1C(=O)NC2(CCc3ccccc32)C1=O)c1ccc2c(c1)OCCO2 (stereo not given),-0.4%,-9.8%,14.4,-10.2%
Cc1cccc(/C=N/n2c(-c3cc(-c4ccccc4)n[nH]3)n[nH]c2=S)c1,-6.5%,5.01µM*,-10.9,4.7%
CCOc1ccc(C(=O)N2CCN(C(=O)c3ccco3)CC2)cc1OCC,1.4%,-11.6%,24.9,-3.0%
CCCCNC(=S)N(C)/N=C/c1ccc(F)cc1,2.9%,28.2µM*,-21.2,-2.8%
COc1cc(CC(=O)OCC(=O)Nc2ccc(S(=O)(=O)N3CCCC3)cc2)cc(OC)c1OC,20µM*,-2.9%,-24.0,-8.3%
CCOC(=O)C1C(C(=O)OC)=C(C(=O)OC)c2ccccc2N1S(=O)(=O)C(F)(F)F (stereo not given),-6.5%,-13.2%,.,.
CCn1c(SCC(=O)c2ccc(C)cc2)nnc1-c1ccoc1C,?,31.6µM*,0.7,-13.9%
O=C(CN1C(=O)CC(c2ccco2)Sc2ccccc21)NC1CCCCC1 (stereo not given),-3.9%,.,.,2.0%
COc1cc([N+](=O)[O-])ccc1NC(=O)CSc1nc2ccccc2n1-c1ccccc1,10µM*,-8.9%,36.6,-0.4%
O=C(Nc1ccccc1)N1CCN(S(=O)(=O)c2ccccc2)CC1,0.4%,.,.,9.3%
Cc1ccc(-c2oc3ccccc3c(=O)c2O)cc1,2.0%,-20.3%,-9.4,-22.2%
COc1ccc(OC)c(C(C)NC(=O)Nc2cccc(C(C)=O)c2)c1 (stereo not given),11.2µM*,.,.,-4.4%
O=C1OC(c2ccccc2)c2ccccc21 (stereo not given),14.1µM*,-9.7%,33.2,-7.3%
COc1ccccc1/C=C1\Cc2ccccc2C1=O,-13.1%,.,.,?
Cn1nc(C(=O)OCC(=O)Nc2cccc(S(=O)(=O)N3CCCC3)c2)c2ccccc2c1=O,.,.,.,-2.4%
COc1ccc(/C=N\NC(=O)O)cc1,8.9%[13.5 µM],-4.3%,.,.
O=C(CC(Nc1ccc(F)cc1)C(=O)OCC(=O)c1cccs1)c1ccccc1 (stereo not given),11.2µM*,-14.7%,6.8,-5.4%
Cc1ccc(N2CC(C(=O)N/N=C/c3cccc([N+](=O)[O-])c3)CC2=O)cc1 (stereo not given),-14.0%,-18.1%,-82.9*,2.0%
CC(C)C1NC2(C(=O)c3ccccc3C2=O)C2C(=O)N(c3ccc(F)cc3)C(=O)C12 (stereo not given),1.26µM*,31.6µM*,28.6,-1.5%
Cc1ccc(CN2CCN(Cc3cccc4nccnc34)CC2CCO)cc1 (stereo not given),.,.,.,-3.5%
NC(N)=NC(N)=Nc1ccc(S(N)(=O)=O)cc1,3.7%[13.5 µM],-1.3%,.,.

# Compound activity deposited in PubChem BioAssay by National Center for Advancing Translational Sciences (NCATS).
